In ChEMBL document CHEMBL1961873, “Compounds: GSK PKIS; Assays: Nanosyn kinase panel” (2012):

Columns and labels:
[1] = target: Sphingosine kinase 1 (Homo sapiens) (UniProt Q9NYA1); conditions: at 1 µM;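 further: mean SPHK1 inhibition value reported from the GSK PKIS kinase panel screen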
[2] = target: T1, Sphingosine kinase 2 (Homo sapiens) (UniProt Q9NRA0); conditions: at 0.1 µM
T1 sequence (whole entry): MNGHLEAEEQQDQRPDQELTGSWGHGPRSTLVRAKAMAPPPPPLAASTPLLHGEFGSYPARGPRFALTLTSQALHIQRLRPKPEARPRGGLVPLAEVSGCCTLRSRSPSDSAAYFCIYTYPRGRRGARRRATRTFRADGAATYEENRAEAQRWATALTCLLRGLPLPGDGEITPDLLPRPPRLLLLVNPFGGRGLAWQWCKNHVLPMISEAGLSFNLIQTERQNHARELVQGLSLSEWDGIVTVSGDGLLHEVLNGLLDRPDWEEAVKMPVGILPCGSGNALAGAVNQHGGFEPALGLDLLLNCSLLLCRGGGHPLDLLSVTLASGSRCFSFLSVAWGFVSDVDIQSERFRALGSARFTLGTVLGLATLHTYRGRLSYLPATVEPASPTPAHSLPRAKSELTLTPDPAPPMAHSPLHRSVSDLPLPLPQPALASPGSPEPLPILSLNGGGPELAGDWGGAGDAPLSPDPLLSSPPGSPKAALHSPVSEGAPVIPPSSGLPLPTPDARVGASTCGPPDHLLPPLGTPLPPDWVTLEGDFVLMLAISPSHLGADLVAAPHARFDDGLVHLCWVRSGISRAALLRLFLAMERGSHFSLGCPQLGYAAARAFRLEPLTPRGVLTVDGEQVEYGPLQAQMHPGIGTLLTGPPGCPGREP

[3] = target: T1, Sphingosine kinase 2 (Homo sapiens); conditions: at 1 µM
[4] = target: Casein kinase II subunit alpha (Homo sapiens) (UniProt P68400); conditions: at 0.1 µM
[5] = target: Casein kinase II subunit alpha (Homo sapiens) (UniProt P68400); conditions: at 1 µM
[6] = target: T2, Inhibitor of nuclear factor kappa-B kinase subunit alpha (Homo sapiens) (UniProt O15111); conditions: at 0.1 µM
T2 sequence (whole entry): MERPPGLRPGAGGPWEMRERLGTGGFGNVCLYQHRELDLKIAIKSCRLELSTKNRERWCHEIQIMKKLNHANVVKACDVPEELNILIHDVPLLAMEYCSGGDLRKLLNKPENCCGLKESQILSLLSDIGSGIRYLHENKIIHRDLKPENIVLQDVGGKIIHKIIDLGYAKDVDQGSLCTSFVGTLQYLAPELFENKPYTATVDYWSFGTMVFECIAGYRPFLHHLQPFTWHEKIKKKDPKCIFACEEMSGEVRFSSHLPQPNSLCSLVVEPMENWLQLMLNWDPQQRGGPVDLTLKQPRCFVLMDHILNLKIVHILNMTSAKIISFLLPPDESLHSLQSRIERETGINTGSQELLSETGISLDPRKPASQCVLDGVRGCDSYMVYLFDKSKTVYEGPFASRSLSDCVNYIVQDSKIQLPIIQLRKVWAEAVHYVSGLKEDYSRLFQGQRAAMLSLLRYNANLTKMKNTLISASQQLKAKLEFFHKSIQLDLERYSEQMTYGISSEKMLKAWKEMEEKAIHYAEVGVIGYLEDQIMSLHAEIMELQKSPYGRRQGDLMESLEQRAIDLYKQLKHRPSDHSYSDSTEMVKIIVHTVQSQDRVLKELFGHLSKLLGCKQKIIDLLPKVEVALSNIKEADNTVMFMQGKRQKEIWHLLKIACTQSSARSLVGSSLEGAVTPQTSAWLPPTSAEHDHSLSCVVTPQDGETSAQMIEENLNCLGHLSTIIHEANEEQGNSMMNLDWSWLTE

[7] = target: T2, Inhibitor of nuclear factor kappa-B kinase subunit alpha (Homo sapiens); conditions: at 1 µM
[8] = target: T3, Inhibitor of nuclear factor kappa-B kinase subunit beta (Homo sapiens) (UniProt O14920); conditions: at 0.1 µM
T3 sequence (whole entry): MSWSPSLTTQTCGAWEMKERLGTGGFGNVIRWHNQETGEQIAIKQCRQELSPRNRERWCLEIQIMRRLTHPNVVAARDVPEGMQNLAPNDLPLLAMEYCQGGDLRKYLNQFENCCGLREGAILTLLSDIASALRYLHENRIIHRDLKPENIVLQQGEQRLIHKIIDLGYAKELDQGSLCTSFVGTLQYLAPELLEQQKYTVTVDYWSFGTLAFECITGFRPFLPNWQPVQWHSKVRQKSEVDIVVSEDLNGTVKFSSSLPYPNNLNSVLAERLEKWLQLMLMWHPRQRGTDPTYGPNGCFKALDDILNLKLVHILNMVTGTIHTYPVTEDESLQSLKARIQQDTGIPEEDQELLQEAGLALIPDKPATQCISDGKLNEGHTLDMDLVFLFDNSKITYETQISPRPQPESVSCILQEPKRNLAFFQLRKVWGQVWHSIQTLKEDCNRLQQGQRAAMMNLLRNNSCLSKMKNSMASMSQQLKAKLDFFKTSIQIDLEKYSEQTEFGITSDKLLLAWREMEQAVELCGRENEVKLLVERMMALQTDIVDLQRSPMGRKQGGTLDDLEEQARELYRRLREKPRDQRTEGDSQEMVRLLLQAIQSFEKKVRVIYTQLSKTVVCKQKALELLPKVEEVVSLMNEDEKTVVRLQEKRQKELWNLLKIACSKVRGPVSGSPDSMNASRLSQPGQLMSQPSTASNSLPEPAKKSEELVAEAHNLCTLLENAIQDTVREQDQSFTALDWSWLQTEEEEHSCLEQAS

[9] = target: T3, Inhibitor of nuclear factor kappa-B kinase subunit beta (Homo sapiens); conditions: at 1 µM
[10] = target: T4, Inhibitor of nuclear factor kappa-B kinase subunit epsilon (Homo sapiens) (UniProt Q14164); conditions: at 0.1 µM
T4 sequence (whole entry): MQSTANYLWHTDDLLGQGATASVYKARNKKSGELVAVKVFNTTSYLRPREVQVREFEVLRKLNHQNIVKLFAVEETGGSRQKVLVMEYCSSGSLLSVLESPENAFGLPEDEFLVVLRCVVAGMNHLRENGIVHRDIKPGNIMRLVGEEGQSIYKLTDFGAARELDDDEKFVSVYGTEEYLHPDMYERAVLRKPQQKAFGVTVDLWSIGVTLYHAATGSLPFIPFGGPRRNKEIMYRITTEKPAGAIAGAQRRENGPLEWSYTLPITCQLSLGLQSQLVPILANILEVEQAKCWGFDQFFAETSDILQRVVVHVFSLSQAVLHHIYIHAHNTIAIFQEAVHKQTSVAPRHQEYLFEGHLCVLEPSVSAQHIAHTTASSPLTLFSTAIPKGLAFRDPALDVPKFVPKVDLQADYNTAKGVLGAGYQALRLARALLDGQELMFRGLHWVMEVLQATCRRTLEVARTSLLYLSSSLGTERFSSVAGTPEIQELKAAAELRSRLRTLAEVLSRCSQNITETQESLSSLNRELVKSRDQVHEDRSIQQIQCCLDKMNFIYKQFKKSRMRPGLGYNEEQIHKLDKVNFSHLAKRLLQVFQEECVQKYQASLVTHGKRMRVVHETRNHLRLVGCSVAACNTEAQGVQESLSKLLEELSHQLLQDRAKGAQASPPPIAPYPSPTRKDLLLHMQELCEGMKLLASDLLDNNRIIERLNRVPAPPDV

[11] = target: T4, Inhibitor of nuclear factor kappa-B kinase subunit epsilon (Homo sapiens); conditions: at 1 µM
[12] = target: T5, Serine/threonine-protein kinase Nek1 (Homo sapiens) (UniProt Q96PY6); conditions: at 0.1 µM
T5 sequence (whole entry): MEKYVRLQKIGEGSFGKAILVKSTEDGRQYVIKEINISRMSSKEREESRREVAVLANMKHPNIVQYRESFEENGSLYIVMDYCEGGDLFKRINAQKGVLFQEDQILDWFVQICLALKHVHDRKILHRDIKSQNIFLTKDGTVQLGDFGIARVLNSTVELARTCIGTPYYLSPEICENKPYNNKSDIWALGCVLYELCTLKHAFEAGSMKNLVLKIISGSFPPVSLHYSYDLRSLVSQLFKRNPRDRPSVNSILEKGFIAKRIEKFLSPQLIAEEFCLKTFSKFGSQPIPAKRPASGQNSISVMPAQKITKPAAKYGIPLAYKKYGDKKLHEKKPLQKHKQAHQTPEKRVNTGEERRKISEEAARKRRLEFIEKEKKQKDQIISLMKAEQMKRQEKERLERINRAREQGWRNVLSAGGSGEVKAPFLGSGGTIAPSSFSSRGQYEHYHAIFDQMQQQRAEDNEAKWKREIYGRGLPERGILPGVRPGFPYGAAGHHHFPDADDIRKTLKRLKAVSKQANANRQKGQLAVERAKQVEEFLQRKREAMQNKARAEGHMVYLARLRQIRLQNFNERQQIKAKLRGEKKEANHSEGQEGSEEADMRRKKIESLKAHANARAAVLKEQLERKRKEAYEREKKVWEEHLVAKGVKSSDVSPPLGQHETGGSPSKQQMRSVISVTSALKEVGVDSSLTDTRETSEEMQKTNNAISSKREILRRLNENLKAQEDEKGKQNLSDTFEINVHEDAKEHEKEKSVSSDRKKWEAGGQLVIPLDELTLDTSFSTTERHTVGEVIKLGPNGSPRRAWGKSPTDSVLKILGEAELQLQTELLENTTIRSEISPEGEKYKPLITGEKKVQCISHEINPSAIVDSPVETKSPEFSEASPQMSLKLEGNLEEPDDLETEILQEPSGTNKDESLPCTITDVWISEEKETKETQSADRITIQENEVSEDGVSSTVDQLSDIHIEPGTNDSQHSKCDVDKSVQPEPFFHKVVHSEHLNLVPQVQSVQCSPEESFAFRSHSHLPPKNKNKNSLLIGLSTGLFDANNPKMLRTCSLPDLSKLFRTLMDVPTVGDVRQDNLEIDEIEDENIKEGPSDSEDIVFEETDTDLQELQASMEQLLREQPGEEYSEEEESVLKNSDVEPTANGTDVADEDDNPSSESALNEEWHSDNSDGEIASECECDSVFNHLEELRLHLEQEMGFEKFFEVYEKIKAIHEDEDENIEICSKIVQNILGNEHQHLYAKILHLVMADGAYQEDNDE

[13] = target: T5, Serine/threonine-protein kinase Nek1 (Homo sapiens); conditions: at 1 µM
[14] = target: T6, Serine/threonine-protein kinase Nek2 (Homo sapiens) (UniProt P51955); conditions: at 0.1 µM
T6 sequence (whole entry): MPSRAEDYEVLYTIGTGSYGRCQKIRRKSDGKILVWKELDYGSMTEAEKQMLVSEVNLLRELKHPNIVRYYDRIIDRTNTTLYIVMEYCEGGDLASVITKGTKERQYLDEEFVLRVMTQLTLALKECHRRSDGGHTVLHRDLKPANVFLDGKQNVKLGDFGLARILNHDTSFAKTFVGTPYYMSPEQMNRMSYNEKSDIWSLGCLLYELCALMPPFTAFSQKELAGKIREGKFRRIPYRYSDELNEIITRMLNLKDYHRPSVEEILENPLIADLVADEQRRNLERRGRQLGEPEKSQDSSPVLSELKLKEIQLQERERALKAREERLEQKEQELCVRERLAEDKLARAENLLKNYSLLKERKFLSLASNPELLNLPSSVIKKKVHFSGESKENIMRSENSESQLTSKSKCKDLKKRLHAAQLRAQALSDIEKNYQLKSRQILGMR

[15] = target: T6, Serine/threonine-protein kinase Nek2 (Homo sapiens); conditions: at 1 µM
[16] = target: Serine/threonine-protein kinase Nek6 (Homo sapiens) (UniProt Q9HC98); conditions: at 0.1 µM
[17] = target: Serine/threonine-protein kinase Nek6 (Homo sapiens) (UniProt Q9HC98); conditions: at 1 µM
[18] = target: Serine/threonine-protein kinase Nek7 (Homo sapiens) (UniProt Q8TDX7); conditions: at 0.1 µM
[19] = target: Serine/threonine-protein kinase Nek7 (Homo sapiens) (UniProt Q8TDX7); conditions: at 1 µM
[20] = target: T7, Serine/threonine-protein kinase Nek9 (Homo sapiens) (UniProt Q8TD19); conditions: at 0.1 µM;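 further: reported value is the mean percent inhibition of NEK9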
T7 sequence (whole entry): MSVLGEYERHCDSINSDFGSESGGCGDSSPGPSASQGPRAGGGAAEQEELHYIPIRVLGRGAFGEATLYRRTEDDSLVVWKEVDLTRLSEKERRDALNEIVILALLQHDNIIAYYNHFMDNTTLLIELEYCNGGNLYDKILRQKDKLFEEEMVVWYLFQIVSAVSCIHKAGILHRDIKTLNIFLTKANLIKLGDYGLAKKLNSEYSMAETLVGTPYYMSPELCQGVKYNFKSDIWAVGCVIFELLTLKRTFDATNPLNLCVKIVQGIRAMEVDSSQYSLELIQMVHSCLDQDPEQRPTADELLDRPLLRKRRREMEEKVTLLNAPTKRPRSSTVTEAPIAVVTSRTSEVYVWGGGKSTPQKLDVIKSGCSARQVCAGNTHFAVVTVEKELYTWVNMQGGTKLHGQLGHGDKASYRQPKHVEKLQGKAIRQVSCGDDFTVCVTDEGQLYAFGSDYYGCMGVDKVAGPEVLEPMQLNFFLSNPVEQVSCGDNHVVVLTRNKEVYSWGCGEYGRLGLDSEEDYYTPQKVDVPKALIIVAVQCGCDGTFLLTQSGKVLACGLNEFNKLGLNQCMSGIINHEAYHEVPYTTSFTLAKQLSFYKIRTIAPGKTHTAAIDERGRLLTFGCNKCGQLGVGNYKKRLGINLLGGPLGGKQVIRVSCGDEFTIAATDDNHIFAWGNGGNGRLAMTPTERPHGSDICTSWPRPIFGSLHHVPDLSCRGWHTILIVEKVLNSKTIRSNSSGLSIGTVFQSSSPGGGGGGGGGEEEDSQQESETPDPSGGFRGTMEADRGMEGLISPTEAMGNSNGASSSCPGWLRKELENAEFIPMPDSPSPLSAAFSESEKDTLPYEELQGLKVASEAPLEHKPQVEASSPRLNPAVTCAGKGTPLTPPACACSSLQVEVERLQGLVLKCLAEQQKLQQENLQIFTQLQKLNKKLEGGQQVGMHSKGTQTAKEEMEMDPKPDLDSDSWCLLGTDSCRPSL

Chain of Serine/threonine-protein kinase Nek6 (Homo sapiens) (Q9HC98 whole entry): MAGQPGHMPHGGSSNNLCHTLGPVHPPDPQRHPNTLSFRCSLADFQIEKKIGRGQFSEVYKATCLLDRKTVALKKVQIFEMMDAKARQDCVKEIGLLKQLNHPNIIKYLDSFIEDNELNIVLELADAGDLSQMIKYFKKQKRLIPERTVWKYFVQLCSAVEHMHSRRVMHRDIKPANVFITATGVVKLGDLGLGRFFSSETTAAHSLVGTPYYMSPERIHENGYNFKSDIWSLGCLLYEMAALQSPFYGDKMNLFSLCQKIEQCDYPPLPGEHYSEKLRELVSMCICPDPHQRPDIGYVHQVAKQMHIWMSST
Chain of Casein kinase II subunit alpha (Homo sapiens) (P68400 whole entry, looked up): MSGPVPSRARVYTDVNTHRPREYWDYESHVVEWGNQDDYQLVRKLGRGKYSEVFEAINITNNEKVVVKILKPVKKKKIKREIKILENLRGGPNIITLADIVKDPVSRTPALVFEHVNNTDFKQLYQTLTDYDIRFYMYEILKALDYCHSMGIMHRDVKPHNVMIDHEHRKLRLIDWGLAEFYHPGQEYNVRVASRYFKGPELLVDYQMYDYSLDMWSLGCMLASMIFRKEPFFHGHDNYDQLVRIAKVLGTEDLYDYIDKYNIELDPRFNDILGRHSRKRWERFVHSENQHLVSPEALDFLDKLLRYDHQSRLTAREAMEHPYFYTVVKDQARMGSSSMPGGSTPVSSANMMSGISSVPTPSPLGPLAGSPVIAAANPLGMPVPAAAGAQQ
Chain of Serine/threonine-protein kinase Nek7 (Homo sapiens) (Q8TDX7 whole entry, looked up): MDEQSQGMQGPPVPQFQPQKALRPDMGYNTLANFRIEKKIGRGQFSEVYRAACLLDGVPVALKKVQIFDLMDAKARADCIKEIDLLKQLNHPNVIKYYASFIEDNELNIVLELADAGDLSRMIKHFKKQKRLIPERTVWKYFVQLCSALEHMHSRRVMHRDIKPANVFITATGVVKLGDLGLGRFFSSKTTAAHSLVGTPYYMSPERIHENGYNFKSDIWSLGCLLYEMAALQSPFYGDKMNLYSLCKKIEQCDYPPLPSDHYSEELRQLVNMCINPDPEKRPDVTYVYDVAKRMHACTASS
Chain of Sphingosine kinase 1 (Homo sapiens) (Q9NYA1 whole entry): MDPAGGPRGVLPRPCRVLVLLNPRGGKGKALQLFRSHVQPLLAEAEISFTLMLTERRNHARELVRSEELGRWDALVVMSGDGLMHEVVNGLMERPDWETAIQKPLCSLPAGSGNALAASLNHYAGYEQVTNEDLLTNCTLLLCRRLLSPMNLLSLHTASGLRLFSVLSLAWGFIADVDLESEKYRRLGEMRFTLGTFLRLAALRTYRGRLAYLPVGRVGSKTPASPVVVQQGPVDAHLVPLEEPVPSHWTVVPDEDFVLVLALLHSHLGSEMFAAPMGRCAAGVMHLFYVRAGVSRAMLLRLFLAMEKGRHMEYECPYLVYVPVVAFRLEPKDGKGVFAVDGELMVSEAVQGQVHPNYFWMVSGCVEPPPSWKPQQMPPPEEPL

In the case of `COc1cc(C)c(N(C)C(=O)CN(C)C)cc1Nc1nc(Nc2cccc(F)c2C(N)=O)c2cc[nH]c2n1`, the inhibition [1] is reported as -0.02%, the inhibition [2] is reported as 0.91% and the inhibition [3] is reported as -0.35%. For the same compound, the inhibition [4] was 0.17%, the inhibition [5] was 4.3% and the inhibition [6] was 3.63%. For the same compound, the inhibition [7] was 1.85%, the inhibition [8] was 2.96% and the inhibition [9] was -0.54%. For the same compound, the inhibition [10] was 1.26%, the inhibition [11] was 0.91% and the inhibition [12] was 1.9%. The inhibition [13] was 1.66%, the inhibition [14] was 3.24% and the inhibition [15] was 3.64%. For the same compound, the inhibition [16] was 1.26%, the inhibition [17] was -1.46% and the inhibition [18] was 3.13%. The inhibition [19] was 2.22% and the inhibition [20] was 5.24%.
